Reference: PubChem BioAssay (NCI)
The panel holds about 79,000 compounds, 15% with a hit somewhere; the sample as a whole holds those more often. Unmarked numbers belong to inactive results. Calls of active or inactive are those of the source. No stated cut-off is given here; in the data, active means growth inhibition above about 70%; inactive means the rest.

Assay: NCI Yeast Anticancer Drug Screen. Data for the rad50 strain (AID 155);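 further: 0% = growth of vehicle-only cultures of the same strain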
Conditions: S. cerevisiae rad50 strain growth inhibition, stronger effect = higher value
Method: Growth inhibition of yeast strains with defined genetic alterations is measured as a screen for potential anti-cancer activity. Selected strains with alterations in DNA damage repair or cell cycle control were exposed to compounds and growth inhibition was measured relative to vehicle treated controls. The strain used in this assay is rad50

[1] = at 5.0 µM (retest, dose inferred, filed as 0.5)
[2] = at 50.0 µM (retest, dose inferred, filed as 5.0)

| Compound | growth inhibition [1] [%] | growth inhibition [2] | growth inhibition (at 50.0 µM) |
| --- | --- | --- | --- |
| CCCC(=O)OCC1CC2C=CC1C2 (configuration not stated) | 0 | -3% | -6.25% |
| CC(=O)OC(CCl)C(C)[N+](=O)[O-] (configuration not stated) | 7 | 91% (active) | 90.8% (active) |
| COc1ccc2[nH]c3ccc4cc[n+](CCN5CCC(C6CCN(CC[n+]7ccc8ccc9[nH]c%10ccc(OC)cc%10c9c8c7)CC6)CC5)cc4c3c2c1 | 69 | 98% (active) | 90.4% (active) |
| Cc1ccc(S(=O)(=O)NNC(C[N+](=O)[O-])c2ccccc2)cc1 (configuration not stated) | 69 | 99% (active) | 96.9% (active) |
| COc1ccc(-c2c(C(=O)O)[nH]c3ccccc23)cc1 | 38 | 90% (active) | 96.8% (active) |
| COc1ccc(/C=C2\CCC(CN3CCOCC3)C2=O)cc1 (configuration not stated) | 65 | 99% (active) | 93.5% (active) |
| ClC1c2ccccc2Cc2cccnc21 (configuration not stated) | 21 | 85% (active) | 75.3% (active) |
| NCc1ccccc1-c1c2nc(c(-c3ccccc3CN)c3ccc([nH]3)c(-c3ccccc3CN)c3nc(c(-c4ccccc4CN)c4ccc1[nH]4)C=C3)C=C2 | 41 | 84% (active) | 79% (active) |
| Clc1ccccc1CN1COc2c(cc(Cl)c3cccnc23)C1 | 21 | 99% (active) | 98.6% (active) |
| CC(C)N=C(NC(C)C)SCCCCCCSC(=NC(C)C)NC(C)C | 2 | -2% | 12.3% |
| COc1c(O)ccc2c1CN1CCc3cc4c(cc3C1C2)OCO4 (configuration not stated) | 18 | 50% | 65.9% |
| CNCCCNc1c2cc(OC)ccc2nc2cccc([N+](=O)[O-])c12 | 9 | 96% (active) | 82.8% (active) |
| CCCCCCCCCCCC(=O)OCC1CO1 (configuration not stated) | -6 | -26% | -11.7% |
| COc1cccc2c1C(=O)c1c(O)c3c(c(O)c1C2=O)CC(O)(C(C)=O)CC3OC1CC(NCC2(O)OCC(O)C(O)C2O)C(O)C(C)O1 (configuration not stated) | 54 | 98% (active) | 85.2% (active) |
